# Read-outs that look alike come from different tables or passages of the source.
# Experiments:
# [1] = system: FLT3-autoinhibited; settings: concentration: 1 μM, replicates: in singlicate; n = 1
# [2] = system: FLT3; settings: concentration: 1 μM, replicates: in singlicate; n = 1
# [3] = system: FLT4; settings: concentration: 1 μM, replicates: in singlicate; n = 1
# [4] = system: FRK; settings: concentration: 1 μM, replicates: in singlicate; n = 1
# [5] = system: FYN; settings: concentration: 1 μM, replicates: in singlicate; n = 1
# [6] = system: GAK; settings: concentration: 1 μM, replicates: in singlicate; n = 1
# [7] = system: T1, GCN2(Kin.Dom.2,S808G); settings: concentration: 1 μM, replicates: in singlicate; n = 1
# T1 construct: gene EIF2AK4
# [8] = system: GRK1; settings: concentration: 1 μM, replicates: in singlicate; n = 1
# [9] = system: T2, GRK2; settings: concentration: 1 μM, replicates: in singlicate; n = 1
# T2 construct: gene ADRBK1
# [10] = system: T3, GRK3; settings: concentration: 1 μM, replicates: in singlicate; n = 1
# T3 construct: gene ADRBK2
# [11] = system: GRK4; settings: concentration: 1 μM, replicates: in singlicate; n = 1
# [12] = system: GRK7; settings: concentration: 1 μM, replicates: in singlicate; n = 1
# [13] = system: GSK3A; settings: concentration: 1 μM, replicates: in singlicate; n = 1
# [14] = system: GSK3B; settings: n = 1
# [15] = system: T4, HASPIN; settings: concentration: 1 μM, replicates: in singlicate; n = 1
# T4 construct: gene GSG2
# [16] = system: HCK; settings: concentration: 1 μM, replicates: in singlicate; n = 1
# [17] = system: HIPK1; settings: concentration: 1 μM, replicates: in singlicate; n = 1
# [18] = system: HIPK2; settings: concentration: 1 μM, replicates: in singlicate; n = 1
# [19] = system: HIPK3; settings: concentration: 1 μM, replicates: in singlicate; n = 1
# [20] = system: HIPK4; settings: concentration: 1 μM, replicates: in singlicate; n = 1
# [21] = concentration: 1 μM, replicates: in singlicate
# 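Note: KINOMEscan kinase panel screen.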
smiles,measurement,setting,value
O=C(Nc1n[nH]c2cc(-c3cccc(F)c3)ccc12)C1CC1 [SB-735464],%Inh,[1],0%
same,%Inh,[2],21%
same,%Inh,[3],0%
same,%Inh,[4],6%
same,%Inh,[5],0%
same,%Inh,[6],9%
same,%Inh,[7],0%
same,%Inh,[8],14%
same,%Inh,[9],0%
same,%Inh,[10],12%
same,%Inh,[11],38%
same,%Inh,[12],6%
same,%Inh,[13],43%
same,%Inh,[14]; 1 µM,22%
same,%Inh,[15],30%
same,%Inh,[16],0%
same,%Inh,[17],7%
same,%Inh,[18],22%
same,%Inh,[19],31%
same,%Inh,[20],9%
CC(C)Oc1ccc2c(-c3ccnc(Nc4ccc(N5CCN(C)CC5)cc4)n3)cnn2n1 [GW696155],%Inh,[1],70%
same,%Inh,[2],98.3%
same,%Inh,[3],30%
same,%Inh,[4],41%
same,%Inh,[5],53%
same,%Inh,[6],96.3%
same,%Inh,[7],100%
same,%Inh,[8],5%
same,%Inh,[9],0%
same,%Inh,[10],48%
same,%Inh,[11],84%
same,%Inh,[12],0%
same,%Inh,[13],0%
same,%Inh,[14]; [21],6%
same,%Inh,[15],70%
same,%Inh,[16],0%
same,%Inh,[17],97.2%
same,%Inh,[18],98.7%
same,%Inh,[19],98.5%
same,%Inh,[20],83%
COc1ccc(Nc2nccc(N3CCC(NC(=O)Nc4cc(C)ccc4C)C3)n2)cc1 (centres unmarked) [GSK1379741],%Inh,[1],0%
same,%Inh,[2],0%
same,%Inh,[3],1%
same,%Inh,[4],0%
same,%Inh,[5],2%
same,%Inh,[6],9%
same,%Inh,[7],0%
same,%Inh,[8],0%
same,%Inh,[9],0%
same,%Inh,[10],0%
same,%Inh,[11],0%
same,%Inh,[12],0%
same,%Inh,[13],0%
same,%Inh,[14]; [21],18%
same,%Inh,[15],0%
same,%Inh,[16],0%
same,%Inh,[17],0%
same,%Inh,[18],0%
same,%Inh,[19],16%
same,%Inh,[20],0%
[2H]C([2H])(c1cccc(C(F)(F)F)c1C)n1ccn2c(=O)nc(N3CCOCC3)cc12 [GSK2336394],%Inh,[1],0%
same,%Inh,[2],12%
same,%Inh,[3],3%
same,%Inh,[4],6%
same,%Inh,[5],44%
same,%Inh,[6],0%
same,%Inh,[7],0%
same,%Inh,[8],0%
same,%Inh,[9],0%
same,%Inh,[10],20%
same,%Inh,[11],0%
same,%Inh,[12],0%
same,%Inh,[13],9%
same,%Inh,[14]; [21],0%
same,%Inh,[15],0%
same,%Inh,[16],0%
same,%Inh,[17],0%
same,%Inh,[18],0%
same,%Inh,[19],9%
same,%Inh,[20],0%
CNc1ncnc2[nH]ncc12 [SKF-18355],%Inh,[1],0%
same,%Inh,[2],0%
same,%Inh,[3],0%
same,%Inh,[4],0%
same,%Inh,[5],0%
same,%Inh,[6],0%
same,%Inh,[7],0%
same,%Inh,[8],29%
same,%Inh,[9],0%
same,%Inh,[10],0%
same,%Inh,[11],4%
same,%Inh,[12],0%
same,%Inh,[13],0%
same,%Inh,[14]; [21],25%
same,%Inh,[15],44%
same,%Inh,[16],16%
same,%Inh,[17],42%
same,%Inh,[18],0%
same,%Inh,[19],12%
same,%Inh,[20],0%
Cn1ccc2ncnc(Oc3ccc(NC(=O)Nc4ccncc4)c(Cl)c3)c21,%Inh,[1],0%
same,%Inh,[2],0%
same,%Inh,[3],0%
same,%Inh,[4],0%
same,%Inh,[5],0%
same,%Inh,[6],0%
same,%Inh,[7],11%
same,%Inh,[8],7%
same,%Inh,[9],0%
same,%Inh,[10],0%
same,%Inh,[11],19%
same,%Inh,[12],0%
same,%Inh,[13],29%
same,%Inh,[14]; [21],0%
same,%Inh,[15],28%
same,%Inh,[16],0%
same,%Inh,[17],17%
same,%Inh,[18],0%
same,%Inh,[19],0%
same,%Inh,[20],0%
O=C(Nc1cccc(-c2nn3ncccc3c2-c2ccnc(Nc3cccc(C(F)(F)F)c3)n2)c1)c1c(F)cccc1F [GSK299495],%Inh,[1],0%
same,%Inh,[2],41%
same,%Inh,[3],40%
same,%Inh,[4],88%
same,%Inh,[5],62%
same,%Inh,[6],1%
same,%Inh,[7],8%
same,%Inh,[8],6%
same,%Inh,[9],0%
same,%Inh,[10],33%
same,%Inh,[11],2%
same,%Inh,[12],0%
same,%Inh,[13],0%
same,%Inh,[14]; [21],18%
same,%Inh,[15],2%
same,%Inh,[16],98.1%
same,%Inh,[17],0%
same,%Inh,[18],0%
same,%Inh,[19],1%
same,%Inh,[20],0%
Cn1cc(-c2ccc3c(c2)CCN3C(=O)Cc2ccccc2Cl)c2c(N)ncnc21 [GSK2608885],%Inh,[1],20%
same,%Inh,[2],99.3%
same,%Inh,[3],99.8%
same,%Inh,[4],97.9%
same,%Inh,[5],97.1%
same,%Inh,[6],33%
same,%Inh,[7],81%
same,%Inh,[8],0%
same,%Inh,[9],0%
same,%Inh,[10],0%
same,%Inh,[11],0%
same,%Inh,[12],0%
same,%Inh,[13],0%
same,%Inh,[14]; [21],9%
same,%Inh,[15],0%
same,%Inh,[16],99.4%
same,%Inh,[17],0%
same,%Inh,[18],0%
same,%Inh,[19],14%
same,%Inh,[20],36%
CC(C)(C)n1cnc2c(N)ncnc21 [SKF-97359],%Inh,[1],0%
same,%Inh,[2],19%
same,%Inh,[3],0%
same,%Inh,[4],0%
same,%Inh,[5],0%
same,%Inh,[6],0%
same,%Inh,[7],29%
same,%Inh,[8],0%
same,%Inh,[9],39%
same,%Inh,[10],24%
same,%Inh,[11],5%
same,%Inh,[12],0%
same,%Inh,[13],0%
same,%Inh,[14]; [21],0%
same,%Inh,[15],65%
same,%Inh,[16],0%
same,%Inh,[17],13%
same,%Inh,[18],16%
same,%Inh,[19],0%
same,%Inh,[20],0%
O=C(c1ccc(-c2cc(-c3c[nH]nc3-c3ccccn3)ccn2)cc1)N1CCOCC1 [GW812171],%Inh,[1],0%
same,%Inh,[2],1%
same,%Inh,[3],0%
same,%Inh,[4],0%
same,%Inh,[5],0%
same,%Inh,[6],34%
same,%Inh,[7],0%
same,%Inh,[8],26%
same,%Inh,[9],0%
same,%Inh,[10],20%
same,%Inh,[11],14%
same,%Inh,[12],0%
same,%Inh,[13],8%
same,%Inh,[14]; [21],7%
same,%Inh,[15],0%
same,%Inh,[16],36%
same,%Inh,[17],36%
same,%Inh,[18],0%
same,%Inh,[19],6%
same,%Inh,[20],7%

# From PMC5540273 (PLoS ONE, 2017)
